Assay [1] is described as follows: qHTS assay to identify aromatase inhibitors - cell viability counter screen (AID 743084;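 also: cells stimulated with testosterone during compound exposure; nearly all actives have a fitted effect of over 55% in size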; also: potency is read from the fitted curve at half-maximal effect). (qHTS replaces the single test concentration by a dilution series.)
Assay [2] deals with Aryl hydrocarbon receptor (Homo sapiens) (UniProt P35869). Kind of assay: qHTS assay to identify small molecule that activate the aryl hydrocarbon receptor (AhR) signaling pathway (AID 743085). Also: nearly all actives have a fitted effect of over 15% in size. Also: potency is read from the fitted curve at half-maximal effect.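 As to activation: HG2L7.5c1 human HepG2 liver cells with stably integrated DRE-driven firefly reporter; series mostly up to about 70 µM.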 In a few lines: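 Stably transfected human liver carcinoma cells (HG2L7.5c1; 20 DRE-firefly luciferase) were incubated 5 h, dosed, and kept 24 h at 37C. Agonism was scored from increased luciferase luminescence.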
Aryl hydrocarbon receptor (Homo sapiens), sequence (P35869 whole entry, looked up): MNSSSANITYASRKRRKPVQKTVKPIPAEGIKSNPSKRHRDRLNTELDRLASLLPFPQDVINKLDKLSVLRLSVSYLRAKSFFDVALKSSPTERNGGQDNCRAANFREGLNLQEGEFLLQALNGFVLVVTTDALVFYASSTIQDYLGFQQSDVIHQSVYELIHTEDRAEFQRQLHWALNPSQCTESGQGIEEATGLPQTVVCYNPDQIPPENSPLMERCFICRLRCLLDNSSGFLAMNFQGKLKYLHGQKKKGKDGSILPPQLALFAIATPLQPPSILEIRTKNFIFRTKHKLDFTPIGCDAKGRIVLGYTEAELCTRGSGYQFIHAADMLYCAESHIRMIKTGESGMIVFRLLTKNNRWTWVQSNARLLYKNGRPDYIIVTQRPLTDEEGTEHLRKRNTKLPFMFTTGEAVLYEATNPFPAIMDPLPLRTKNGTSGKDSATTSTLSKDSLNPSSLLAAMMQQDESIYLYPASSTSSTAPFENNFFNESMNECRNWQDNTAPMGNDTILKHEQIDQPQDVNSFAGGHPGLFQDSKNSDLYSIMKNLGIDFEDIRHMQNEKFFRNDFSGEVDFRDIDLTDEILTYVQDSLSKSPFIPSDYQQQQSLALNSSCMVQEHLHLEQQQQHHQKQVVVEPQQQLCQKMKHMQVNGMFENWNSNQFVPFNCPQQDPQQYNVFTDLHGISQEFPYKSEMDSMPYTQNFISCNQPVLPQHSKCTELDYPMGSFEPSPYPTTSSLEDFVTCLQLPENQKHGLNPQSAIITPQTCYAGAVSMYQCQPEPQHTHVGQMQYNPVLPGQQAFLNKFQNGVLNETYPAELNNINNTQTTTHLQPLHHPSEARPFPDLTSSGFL

The nature of assay [3]: qHTS assay to identify small molecule that activate the aryl hydrocarbon receptor (AhR) signaling pathway - cell viability counter screen (AID 743086). Also: nearly all actives have a fitted effect of over 45% in size. Also: potency is read from the fitted curve at half-maximal effect. In a few lines: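 HepG2-AhR-luc (HG2L7.5c1) cells, 4000/well, were preincubated 5 h at 37C, exposed to compound in qHTS format for 24 hr at 37C, then given CellTiter-Fluor for 30 min; viability was read as fluorescence in the reporter wells.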

For assay [4], the target named is Peroxisome proliferator-activated receptor gamma (Homo sapiens) (UniProt P37231). Kind of assay: qHTS assay to identify small molecule agonists of the peroxisome proliferator-activated receptor gamma (PPARg) signaling pathway (AID 743094; active = well fitted activation curve with a large enough effect in the signal ratio in the repeat runs, not every such curve was filed as active; the % refers to the signal ratio). In a few lines:
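GeneBLAzer PPARg UAS-bla HEK293H cells carrying a stably integrated beta-lactamase reporter were pre-incubated 5 h at 37C, then exposed to compounds in DMSO for 17 h at 37C; LiveBLAzer B/G FRET substrate was added for 1 h at room temperature and fluorescence read.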

Assay [5] can be described thus: qHTS assay to identify small molecule phospholipidosis (PLD) inducers (AID 1259344; active = well fitted curve in the direction sought with a large enough effect; an effect the other way counts as inactive or inconclusive). In a few lines: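 HepG2 cells grown on collagen I take up LipidTOX Red while exposed to compound for 24 h; after fixation they are imaged at 20x and pit metrics are extracted.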

Inconclusive results are not listed. A number with no mark means an inactive call. The source made the active and inactive calls. Unless noted, calls follow the shape of the dose curve; as a rule, active = well fitted curve in the direction sought with a large enough effect in the repeat runs; inconclusive = weak or mixed curves; inactive = no such curve, though single readings can be large; an effect the other way counts as inactive or inconclusive.
% is scaled to controls: 0 for no effect and ±100 for the full control effect.

Peroxisome proliferator-activated receptor gamma (Homo sapiens), sequence (P37231 whole entry, looked up): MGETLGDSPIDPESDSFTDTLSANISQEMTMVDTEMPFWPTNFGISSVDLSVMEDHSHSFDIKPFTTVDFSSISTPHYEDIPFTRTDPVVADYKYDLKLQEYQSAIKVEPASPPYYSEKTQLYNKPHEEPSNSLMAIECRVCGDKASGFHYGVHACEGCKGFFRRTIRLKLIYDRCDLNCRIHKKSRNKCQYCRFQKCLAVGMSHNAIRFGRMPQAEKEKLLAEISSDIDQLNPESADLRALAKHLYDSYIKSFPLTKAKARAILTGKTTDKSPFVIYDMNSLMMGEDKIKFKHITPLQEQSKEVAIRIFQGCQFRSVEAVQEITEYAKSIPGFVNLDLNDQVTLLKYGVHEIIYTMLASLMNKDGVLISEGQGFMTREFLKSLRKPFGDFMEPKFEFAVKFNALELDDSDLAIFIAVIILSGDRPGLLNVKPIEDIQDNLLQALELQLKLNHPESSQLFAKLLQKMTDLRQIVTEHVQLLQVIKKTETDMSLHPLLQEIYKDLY

As to `O=P(O)(O)OC(CO)CO`, the Potency entry in assay [1], in assay [2], in assay [3], in assay [4] and in assay [5] was “inactive” throughout.

In the case of `C#CCC(Cc1cnc2nc(N)nc(N)c2n1)c1ccc(C(=O)N[C@@H](CCC(=O)O)C(=O)O)cc1` (some centres undefined), the Potency entry in assay [1], in assay [2] and in assay [3] was “inactive” in each case. Besides, the PLD induction in assay [5] was 6.01% [at 0.306 µM].

Take `COc1cc(S(C)=O)ccc1-c1nc2ncccc2[nH]1` (centres undefined): the Potency entry in assay [1], in assay [3], in assay [4] and in assay [5] was “inactive” each time. The Potency in assay [2] is 2.11 µM (active).

For the compound `CCOC(=O)[C@H](CCc1ccccc1)N[C@@H](C)C(=O)N1CC2(C[C@H]1C(=O)O)SCCS2`, the Potency result in assay [1], in assay [2], in assay [3], in assay [4] and in assay [5] was “inactive” each time.

Consider `CO[C@H]1C=CO[C@@]2(C)Oc3c(C)c(O)c4c(O)c(c(/C=N/N5CCN(C6CCCC6)CC5)c(O)c4c3C2=O)NC(=O)/C(C)=C\C=C[C@H](C)[C@H](O)[C@@H](C)[C@@H](O)[C@@H](C)[C@H](OC(C)=O)[C@@H]1C`, for which the results for the Potency in assay [1] and in assay [3] were 23.7 µM (active) and 26.6 µM (active), respectively. Besides, the Potency result in assay [2] and in assay [5] was “inactive” each time.

As for `COCC1=C(C(=O)OC(C)OC(=O)OC(C)C)N2C(=O)[C@@H](NC(=O)/C(=N\OC)c3csc(N)n3)[C@H]2SC1` (some centres undefined), the Potency entry in assay [1], in assay [2], in assay [3], in assay [4] and in assay [5] was “inactive” each time.

In the case of `CO[C@H]1C[C@H](O[C@H]2[C@H](C)[C@@H](O[C@@H]3O[C@H](C)C[C@H](N(C)C)[C@H]3OC(C)=O)[C@@H](C)C[C@]3(CO3)C(=O)[C@H](C)[C@@H](OC(C)=O)[C@@H](C)[C@@H](C)OC(=O)[C@@H]2C)O[C@@H](C)[C@@H]1OC(C)=O`, the Potency entry in assay [1], in assay [2], in assay [3], in assay [4] and in assay [5] was “inactive” each time.

In the case of `O=C(Nc1ccc(Br)cc1)c1cc(Br)c(Br)s1`, the Potency result in assay [1], in assay [4] and in assay [5] was “inactive” each time. For the same compound, the Potency in assay [2] was 16.8 µM (active).

Turning to `CCOC(=O)COc1ccc2c(C)c(CCN(CC)CC)c(=O)oc2c1`, the Potency result in assay [1], in assay [2], in assay [3] and in assay [4] was “inactive” throughout. Also, the PLD induction in assay [5] was -3.34% [at 7.66 µM].

Consider `O=C(O)[C@@H](O)[C@H](O)[C@H](O)[C@@H](O)C(=O)O` (tested in a mixture with another compound), for which the Potency entry in assay [1], in assay [2], in assay [3], in assay [4] and in assay [5] was “inactive” throughout.

Regarding `CCCCCCCCCCCCCCCCCC(=O)OCCO`, the Potency entry in assay [1], in assay [2], in assay [3], in assay [4] and in assay [5] was “inactive” throughout.

As for `CCOC(=O)[C@H](CCc1ccccc1)N[C@H]1CCCN2CCC[C@@H](C(=O)O)N2C1=O`, the Potency entry in assay [1], in assay [2], in assay [4] and in assay [5] was “inactive” in each case.

With `Cc1nnc(C(C)C)n1C1C[C@H]2CC[C@@H](C1)N2CC[C@H](NC(=O)C1CCC(F)(F)CC1)c1ccccc1` (some centres undefined), the Potency result in assay [1], in assay [2], in assay [3] and in assay [4] was “inactive” in each case. Also, the PLD induction in assay [5] is -2.27% [at 7.66 µM].

In the case of `CCCCCC(O)/C=C/C=O` (centres undefined), the Potency result in assay [1], in assay [2], in assay [3], in assay [4] and in assay [5] was “inactive” each time.

With `CNC[C@@H]1CC[C@@H](N)[C@@H](O[C@H]2[C@H](O)[C@@H](O[C@H]3OC[C@](C)(O)[C@H](NC)[C@H]3O)[C@H](N)C[C@@H]2N)O1`, the Potency entry in assay [1], in assay [2], in assay [3] and in assay [4] was “inactive” throughout. Moreover, in assay [5], the PLD induction was -1.48% [at 7.66 µM].

For `COc1cc(Br)c(C[N+]2(CCOCCC3CCC4CC3C4(C)C)CCOCC2)cc1OC` (centres undefined), the Potency entry in assay [1], in assay [2], in assay [3], in assay [4] and in assay [5] was “inactive” throughout.

In the case of `CCOC(=O)CCC(=O)O[C@H]1[C@H](O[C@@H]2[C@@H](C)[C@H](O[C@H]3C[C@@](C)(OC)[C@@H](O)[C@H](C)O3)[C@@H](C)C(=O)O[C@H](CC)[C@@](C)(O)[C@H](O)[C@@H](C)C(=O)[C@H](C)C[C@@]2(C)O)O[C@H](C)C[C@@H]1N(C)C`, the Potency entry in assay [1], in assay [2], in assay [4] and in assay [5] was “inactive” each time.

On to `CN1CCc2c(c3ccccc3n2Cc2ccccc2)C1`, for which the Potency entry in assay [1], in assay [2], in assay [3], in assay [4] and in assay [5] was “inactive” throughout.

For the compound `CCC(C)(C)OC(=O)N[C@@H](Cc1c[nH]c2ccccc12)C(=O)N[C@@H](CCSC)C(=O)N[C@@H](CC(=O)O)C(=O)N[C@@H](Cc1ccccc1)C(N)=O`, the Potency result in assay [1], in assay [2], in assay [3], in assay [4] and in assay [5] was “inactive” each time.

Take `C[C@@H]1C/C=C/C=C/C=C/C=C/[C@H](O[C@@H]2O[C@H](C)[C@@H](O)[C@H](N)[C@@H]2O)C[C@@H]2O[C@](O)(C[C@@H](O)C[C@H]3O[C@@H]3/C=C/C(=O)O1)C[C@H](O)[C@H]2C(=O)O`: the Potency result in assay [1], in assay [2], in assay [3], in assay [4] and in assay [5] was “inactive” throughout.

`CO[C@@H]1[C@@H](O[C@@H]2O[C@H](C)[C@@H](O[C@H]3C[C@@](C)(O)[C@@H](OC(=O)CC(C)C)[C@H](C)O3)[C@H](N(C)C)[C@H]2O)[C@@H](CC=O)C[C@@H](C)[C@@H](O)/C=C/C=C/C[C@@H](C)OC(=O)C[C@H]1O`: the Potency entry in assay [1], in assay [2], in assay [4] and in assay [5] was “inactive” each time.

For `CCCC(CCC)C(N)=O`, the Potency entry in assay [1], in assay [2], in assay [3] and in assay [4] was “inactive” each time. Further, the PLD induction in assay [5] was 0.287% [at 7.66 µM].

With `CCCCCCCCCCCCCCCCSCC(COC)COP(=O)([O-])OCC[N+](C)(C)C` (centres undefined), the Potency result in assay [1], in assay [2], in assay [3], in assay [4] and in assay [5] was “inactive” throughout.

For the origin of these results see PubChem BioAssay (Tox21).
